High-throughput results (PubChem)
Only a selection was taken, and hits are over-represented in it overall.
Pf Dd2 inh – inhibitors of Plasmodium falciparum Dd2 growth; P. falciparum Dd2 growth, SYBR Green, 72 h; Potency, µM (titrated, usually from 28.9 µM), inactives show at the top dose activity, negative = inhibition, most hits filed as inhibitors; 4.3% of 120,000 active; active = well fitted inhibition curve with a large enough effect;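 also: plate controls were DMSO vehicle for no effect and reference drug for full effect; nearly all actives have a fitted effect of over 65% in size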
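Infected erythrocytes (Dd2, 0.3% parasitemia, 2.5% hematocrit final) are added to compound in RPMI-1640/Albumax II medium, grown 72 h at 37C in low oxygen, then lysed with saponin/Triton-X containing SYBR Green and read by fluorescence.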
Starred values were filed as active, the others as inactive; [ ] = another dose, or the depositor's remark. Potency is read from the fitted curve at half-maximal effect.

Results for O=C(COc1ccc(F)cc1)N1CCCC(n2cc(-c3nc(C4CC4)no3)nn2)C1 (configuration not stated) ?
Pf Dd2 inh: -12%

Results for O=C1CC(c2ccccc2)N(Cc2ccc3[nH]ccc3c2)CCCCCN1 (configuration not stated) ?
Pf Dd2 inh: 7.9µM*

Results for CN(Cc1ccc(C(F)(F)F)cc1)Cc1cccn1C ?
Pf Dd2 inh: 14%[44.1 µM]

How did COC(=O)C1=CN(CC(=O)Nc2ccccc2C)S(=O)(=O)N=C1C do in these assays?
Pf Dd2 inh: 22%

What do the screens show for `CCc1ccccc1NC(=O)c1ccc2c(c1)N(Cc1cc(C)ccc1C)C(=O)c1ccccc1S2(=O)=O`?
Pf Dd2 inh: 7.1µM*

How did Cc1ccc(-c2noc([C@@H]3Cc4nc[nH]c4CN3C(=O)CCC(=O)O)n2)cc1 do in these assays?
Pf Dd2 inh: -15%[44.1 µM]

Results for O=C1CCN(C(=O)C2CCN(C(=O)COc3ccc(F)cc3)CC2)CCCCCCN1 ?
Pf Dd2 inh: 14%

How did CCn1nccc1C(=O)NCCC1CCN(C(=O)Nc2cccc(C)c2)CC1 do in these assays?
Pf Dd2 inh: -14%

How did O=C1NC2(CCCN(Cc3ccncc3)C2)COc2ccccc21 (configuration not stated) do in these assays?
Pf Dd2 inh: -21%[44.1 µM]

How did Cc1nnc(N2CCC(C(=O)NC3CCC(C)CC3)CC2)c2nn(-c3ccc(Cl)cc3)c(C)c12 (configuration not stated) do in these assays?
Pf Dd2 inh: 3%

What do the screens show for `CC(=O)NC[C@H]1CCN(S(=O)(=O)c2ccc(C#N)cc2)C[C@H]1N(C)C`?
Pf Dd2 inh: -3%

How did O=C(c1ccc(C(F)(F)F)cc1)N1CCn2c(nnc2-c2ccccc2)C1 do in these assays?
Pf Dd2 inh: inactive

Results for Cn1ncc(N2CCCC(CC(=O)NCCN3CCCCC3)C2)cc1=O (configuration not stated) ?
Pf Dd2 inh: 25%

How did CC(C)Cc1cc(C[C@@H]2C[C@H](NC(=O)C3CCCC3)C2(C)C)no1 do in these assays?
Pf Dd2 inh: inactive

What do the screens show for `Cc1cc2cc(-c3c(C)noc3C)nc(N3CCN(C)C(=O)C3)c2o1`?
Pf Dd2 inh: inactive

Results for CCCCN1C(=O)C(O)(CC(=O)c2ccc(C(C)(C)C)cc2)c2ccccc21 (configuration not stated) ?
Pf Dd2 inh: 1.3µM*

Results for CCc1ccc(C(=O)NCCn2ccn3nc(-c4ccc(F)cc4)cc3c2=O)cc1 ?
Pf Dd2 inh: 4µM*

How did O=C(c1ccccc1OC(F)(F)F)N1CCC(c2n[nH]c(=O)n2-c2ccccc2)CC1 do in these assays?
Pf Dd2 inh: -5%

How did COc1ccccc1CC(=O)N1CCCc2ncc(C(=O)NC(c3ccccc3)c3ccccc3)cc21 do in these assays?
Pf Dd2 inh: 0%

Results for CCOCCNc1ncnc2c1CN(c1ccc(C)cc1)C(=O)CN2C ?
Pf Dd2 inh: 13%

What do the screens show for `COCCc1noc([C@@H]2CC(F)(F)CN2C(=O)c2ncccc2F)n1`?
Pf Dd2 inh: 28%

Results for CSc1ccc(NC(=O)c2cc3c(s2)CN(C2CC2)C3)cc1 ?
Pf Dd2 inh: 10µM*

Results for CCOC(=O)c1ccccc1NC(=O)CN1C(=O)CC(c2ccccc2)Sc2ccccc21 (configuration not stated) ?
Pf Dd2 inh: inactive

How did O=[S+]([O-])(Nc1ccccc1)c1ccc2c(c1)OCCN(Cc1ccsc1)C2 do in these assays?
Pf Dd2 inh: -4%[44.1 µM]

What do the screens show for `O=C(Nc1ccc(F)cc1)C1CN(c2cccc(Cl)c2)C(=O)N1` (configuration not stated)?
Pf Dd2 inh: inactive

What do the screens show for `Cc1ccc(NC(=O)Cn2c(=O)c(-c3noc(C)n3)c3n(c2=O)CCCCC3)cc1`?
Pf Dd2 inh: -16%

How did Cc1ccc(OCCSc2nnc(-c3cccs3)o2)cc1 do in these assays?
Pf Dd2 inh: 11µM*

Results for O=C(NC[C@H]1OC[C@@H](NC2CCC2)[C@@H]1O)C1CCCC1 ?
Pf Dd2 inh: inactive

Results for CCOc1ccc(-c2csc3ncnc(Nc4cccc(O)c4)c23)cc1 ?
Pf Dd2 inh: 10µM*

How did COc1ccccc1C(=O)N1CC2(C1)NC(=O)c1ccccc1O2 do in these assays?
Pf Dd2 inh: inactive

Results for O=C(N[C@@H]1CCOC[C@H]1OCCO)c1cc(C2CC2)nc2ccccc12 ?
Pf Dd2 inh: -4%

How did COc1ccc(C(=O)N2CCC(C(NC(=O)c3ccccc3C)C(=O)NCC(C)C)CC2)cc1 (configuration not stated) do in these assays?
Pf Dd2 inh: inactive

Results for O=C(O)c1ccc2c(c1)n(Cc1cccc(F)c1)c(=O)c1ccnn12 ?
Pf Dd2 inh: inactive

What do the screens show for `COC(=O)[C@@H]1Cc2ncn(Cc3ccc(Cl)cc3)c2CN1S(=O)(=O)c1ccc(NC(C)=O)cc1`?
Pf Dd2 inh: -7%
